The text below walks through data of PubChem BioAssay (NCI).

What all share (assay): NCI-60 one-dose screen, 48 h (100 = growth as untreated, 0 = no growth, -100 = all killed)
Details in all cases: 10 µM unless noted

The subject of experiment [1] is SK-MEL-2 melanoma.
Experiment [2] deals with EKVX NSCLC.
Experiment [3] has as its system SN12C renal.
Experiment [4] concerns UO-31 renal.
Experiment [5] has as its system TK-10 renal.
The subject of experiment [6] is ACHN renal.
For experiment [7], the system named is CAKI-1 renal.
Experiment [8] deals with A498 renal.
Experiment [9] has as its system CCRF-CEM leukemia.
Experiment [10] has as its system MOLT-4 leukemia.

The structures appear in SMILES notation. Compounds without any hit were thinned out: in the full panel of roughly 83,000, 20% have a hit.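 Cell lines were cultured in 96-well plates, exposed to a single compound concentration, and assessed for percent growth 48 hours later.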 Values without a mark were called inactive. The source made the active and inactive calls. Rule for the calls: active = growth percent below 10; inactive = the rest.

`COC(=O)C[C@](O)(CCCC(C)(C)O)C(=O)O[C@H]1C(OC)=C[C@@]23CCCN2CCc2cc4c(cc2[C@@H]13)OCO4`: the growth in [1] is -40% (active); in experiment [2], -4.85% (active); in [3] it was -11.3% (active); in [4], 30.6%; in experiment [5], -12.6% (active); in experiment [6], 2.95% (active). Besides, the growth in experiment [7] is 3.41% (active); in [8], -18.6% (active); in experiment [9] it was -5.84% (active); in [10] it was -6.36% (active).

With `CC1(C)CC[C@]2(C(=O)Nc3ccc(F)cc3)CC[C@]3(C)C(=CCC4[C@@]5(C)C[C@@H](O)[C@H](O)[C@@](C)(CO)C5CC[C@]43C)C2C1` (stereo partly drawn), the growth in [1] was 45.9%; in [2], 32.3%; in [4], 29.8%; in experiment [5], 58.6%; in experiment [6], 31.3%; in experiment [7], 42.7%. For the same compound, the figures for the growth in experiment [8], in experiment [9] and in experiment [10] were 29.8%, 18.2% and 5% (active), respectively.

Consider `COc1ccc(N2N=C(c3ccc4c(c3)OCO4)CC2c2cccc(NC(=O)CCCNS(=O)(=O)c3ccc(F)cc3)c2)cc1` (stereo not drawn), for which the growth is 73.5% in experiment [1]; 52.1% in [2]; 56.2% in experiment [4]; 66.8% in [5]; 59.2% in experiment [6]; 49% in experiment [7]. Moreover, the growth in experiment [8] was 67.6%; in [9], 53.5%; in experiment [10], 33.4%.

`S=c1c2ccccc2nc2n1CCc1c-2[nH]c2ccccc12`: the growth in experiment [1] was 72.9%; in experiment [2], 50.6%; in [3], 60.9%; in experiment [4], 56.8%; in [5], 69%; in [6], 42.4%. In addition, the growth in [7] is 36.6%; in [8], 112%; in experiment [9] it was 96.2%; in experiment [10], 74.1%.

Regarding `O=C(Cn1c2c(sc1=O)[C@H]1[C@@H](O)[C@@H](O)[C@H](O)[C@@H]1CS2)N1CCOCC1`, the growth in experiment [1] is 100%; in experiment [2] it was 100%; in [3], 102%; in experiment [4], 91.1%; in experiment [5] it was 88.2%; in experiment [6] it was 102%. For the same compound, the results for the growth in experiment [7], in experiment [8] and in experiment [10] were 94.7%, 99.3% and 118%, respectively.

As to `CC12CC[C@@H]3[C@]4(C)COC(c5cn[nH]c5-c5cccc(Cl)c5)O[C@@H]4CC[C@@]3(C)[C@@H]1CC(C1=CCOC1=O)O2` (stereo partly drawn), the growth in experiment [1] is 42.4%; in experiment [2], 26%; in experiment [4], 16.4%; in experiment [5] it was 45.9%; in experiment [6] it was 31.3%; in experiment [7] it was 45.6%. The growth in [8] is 73.6%; in experiment [9], 25.5%; in experiment [10] it was 12.4%.

For `C=C1CC[C@@H]2[C@]3(C)COC(c4cn(-c5ccccc5)nc4-c4cccc([N+](=O)[O-])c4)O[C@@H]3CC[C@@]2(C)[C@@H]1C/C=C1/C(=O)OC[C@H]1O` (stereo partly drawn), the growth is -45.2% (active) in experiment [1]; -0.625% (active) in experiment [2]; 12.2% in [4]; 36.9% in [5]; -74.5% (active) in experiment [6]; 38.7% in experiment [7]. For the same compound, the growth in [8] was 105%; in experiment [9], -1.81% (active); in experiment [10] it was -3.81% (active).

As for `CC1(C)CC[C@]2(C(=O)Nc3ccc(Br)cc3)CC[C@]3(C)C(=CCC4[C@@]5(C)C[C@@H](O)[C@H](O)[C@@](C)(CO)C5CC[C@]43C)C2C1` (stereo partly drawn), the growth is -19.8% (active) in experiment [1]; 15.5% in experiment [2]; 21.1% in experiment [4]; 22.5% in [5]; 17.7% in experiment [6]; 20.6% in experiment [7]. Also, the growth was -45.2% (active) in [8], -19.8% (active) in experiment [9] and -10.5% (active) in experiment [10].

Regarding `NS(=O)(=O)c1ccc(NNC(=O)CCC(=O)c2ccccc2)cc1`, the growth in experiment [1] is 107%; in experiment [2] it was 103%; in experiment [4], 84%; in [5], 109%; in experiment [6] it was 101%; in experiment [7] it was 90.2%. Moreover, the growth in [8] was 94.2%; in [9], 75.1%; in experiment [10], 89.8%.

On to `CCN1C(=O)/C(=N\N=C(/C)c2ccc3c(c2)Nc2ccccc2S3)c2cc(Cl)ccc21`, for which the growth in [1] is 70.8%; in [2], 40.1%; in experiment [4], 56.6%; in [5], 72.1%; in [6], 24.6%; in experiment [7] it was 48.1%. Also, the growth is 60.1% in [8], 50.8% in [9] and 37.4% in [10].

Turning to `CN(C)CCn1c2ccccc2c2nc3ccc([N+](=O)[O-])cc3nc21`, the growth in [1] was -10.6% (active); in experiment [2] it was 17.3%; in experiment [4], -47.6% (active); in [5], -1.22% (active); in [6] it was -40.8% (active); in [7], -23.8% (active). In addition, the figures for the growth in [8], in experiment [9] and in experiment [10] were -41.7% (active), 17.6% and 8.56% (active), respectively.

In the case of `O=C(O)c1cccc(-c2ccc(/C=N/NC(=O)c3[nH]c4ccc(Br)cc4c3-c3ccccc3)o2)c1`, the growth in [1] is 61.4%; in [2], 86.3%; in [4], 81%; in experiment [5], 117%; in [6] it was 89.9%; in experiment [7], 96.4%. In addition, the growth was 95.3% in experiment [8], 9.68% (active) in experiment [9] and 63.6% in experiment [10].

As for `CC(C)Sc1nc(NCCc2c[nH]c3ccccc23)c(C#N)c(-c2ccccc2)n1`, the growth in experiment [1] was 68.7%; in experiment [2], 18%; in experiment [4], 32.1%; in experiment [5], 67.4%; in experiment [6], 33%; in experiment [7], 34.3%. Also, the growth was 23.4% in [8], 8.66% (active) in [9] and 5.18% (active) in experiment [10].

On to `CN(C)CCn1c2ccccc2c2nc3cc(C(F)(F)F)ccc3nc21`, for which the growth is 56.4% in [1]; 64.3% in experiment [2]; 21.7% in experiment [3]; 11.9% in [4]; 108% in [5]; 13.5% in [6]. In addition, the growth is 11% in experiment [7], 75.8% in [8] and 23.8% in experiment [10].
